Assay results as given in PubChem BioAssay (NCATS).
Results filed as inconclusive are left out. Calls of active or inactive are those of the source. Unless noted, the call rests on the fitted dose curve; in most records, active means well fitted curve in the direction sought with a large enough effect; inconclusive means small, poorly fitted or top-dose-only effect, or another doubt; inactive means no such curve, though single readings can be large; an effect the other way counts as inactive or inconclusive.

Key:
[1] = target: Vitamin D3 receptor (Homo sapiens) (UniProt P11473); assay: qHTS assay for small molecule agonists of vitamin D receptor signaling (AID 588543; calls by dose curve;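 further: 0% = DMSO basal and 100% = reference agonist control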)
Chain of Vitamin D3 receptor (Homo sapiens) (P11473 whole entry, looked up): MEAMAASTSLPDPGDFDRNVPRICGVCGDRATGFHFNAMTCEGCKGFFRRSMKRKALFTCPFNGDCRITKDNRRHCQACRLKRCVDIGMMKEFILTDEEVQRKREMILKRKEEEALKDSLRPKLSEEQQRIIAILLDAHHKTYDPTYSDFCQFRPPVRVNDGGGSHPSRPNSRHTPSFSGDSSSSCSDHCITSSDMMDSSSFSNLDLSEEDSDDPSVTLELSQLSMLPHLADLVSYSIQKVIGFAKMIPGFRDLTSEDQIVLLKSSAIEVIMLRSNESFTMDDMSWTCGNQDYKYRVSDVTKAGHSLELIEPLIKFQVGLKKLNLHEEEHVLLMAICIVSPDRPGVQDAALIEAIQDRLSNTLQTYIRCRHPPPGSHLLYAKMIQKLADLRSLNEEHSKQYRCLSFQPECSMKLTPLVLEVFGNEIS
In short: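 Measured: β-lactamase reporter activity (CCF4, 405 nm excitation, 460/530 nm emission) in HEK293T VDR-UAS-bla cells after 16 h compound exposure at 37 °C. Normalization against 50 nM 1α,25-dihydroxyvitamin D3 and DMSO; Hill-fit EC50.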

[2] = qHTS assay for small molecule agonists of retinoid X receptor alpha signaling (AID 588544; calls by dose curve;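 on activation: 0% = DMSO basal wells and 100% = reference agonist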); conditions: HEK293T RXRa-UAS-bla, beta-lactamase reporter, 18 h; 530 nm emission
[3] = target: Retinoic acid receptor RXR-alpha (Homo sapiens) (UniProt P19793); assay: as above
Chain of Retinoic acid receptor RXR-alpha (Homo sapiens) (P19793 whole entry, looked up): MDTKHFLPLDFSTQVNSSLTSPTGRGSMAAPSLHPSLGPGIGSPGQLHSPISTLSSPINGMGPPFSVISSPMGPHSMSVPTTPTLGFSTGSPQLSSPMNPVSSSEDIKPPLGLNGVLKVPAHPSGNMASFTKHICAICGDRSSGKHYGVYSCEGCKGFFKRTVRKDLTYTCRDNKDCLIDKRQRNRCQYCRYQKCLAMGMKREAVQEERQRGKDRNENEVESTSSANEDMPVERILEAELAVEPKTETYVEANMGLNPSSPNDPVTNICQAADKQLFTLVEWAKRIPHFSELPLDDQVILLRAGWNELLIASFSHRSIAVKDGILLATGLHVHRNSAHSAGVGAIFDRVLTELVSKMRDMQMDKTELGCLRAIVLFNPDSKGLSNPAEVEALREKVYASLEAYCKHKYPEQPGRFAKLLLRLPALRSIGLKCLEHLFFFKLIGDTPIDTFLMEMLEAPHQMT

[4] = target: Thyroid hormone receptor beta (Homo sapiens) (UniProt P10828); assay: qHTS assay for small molecule agonists of thyroid hormone receptor beta signaling (AID 588545; calls by dose curve;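 further: 0% = DMSO only and 100% = 10 nM T3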)
Chain of Thyroid hormone receptor beta (Homo sapiens) (P10828 whole entry, looked up): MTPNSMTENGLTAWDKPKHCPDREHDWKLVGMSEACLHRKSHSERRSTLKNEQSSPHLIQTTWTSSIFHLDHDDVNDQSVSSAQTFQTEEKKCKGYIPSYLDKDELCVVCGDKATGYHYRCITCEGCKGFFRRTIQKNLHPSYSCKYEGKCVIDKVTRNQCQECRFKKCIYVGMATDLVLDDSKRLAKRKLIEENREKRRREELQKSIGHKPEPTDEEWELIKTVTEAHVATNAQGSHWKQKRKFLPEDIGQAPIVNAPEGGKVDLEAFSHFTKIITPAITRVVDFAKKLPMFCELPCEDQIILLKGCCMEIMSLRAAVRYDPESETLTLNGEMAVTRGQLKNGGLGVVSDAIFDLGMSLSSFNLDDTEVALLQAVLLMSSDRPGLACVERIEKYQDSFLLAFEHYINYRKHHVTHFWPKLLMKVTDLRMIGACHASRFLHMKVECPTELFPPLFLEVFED
In short: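 TR-UAS-bla GripTite HEK 293 cells (2500/well, medium with 2% charcoal/dextran FBS) were treated in agonist mode for 18 h at 37 C, titrated. Beta-lactamase was read by CCF4 ratio after 2 h; normalized to 10 nM T3 (100%) and DMSO, Hill-fitted for EC50 and efficacy.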

[5] = qHTS assay for small molecule antagonists of retinoid X receptor alpha signaling (AID 588546; active means well fitted inhibition curve with a large enough effect in the signal ratio, with a control signal flat, not every such curve was filed as active; the % refers to the signal ratio;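 further: cells stimulated with 9-cis-retinoic acid as agonist; on the % scale 0 is the no-effect control and ±100 the full control effect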); conditions: HEK293T RXRa-UAS-bla, beta-lactamase ratio, antagonist mode; measured here: W530 green channel, cytotoxicity proxy
In short: (§1)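 Beta-lactamase reporter inhibition, read as CCF4 fluorescence ratio (ex 405, em 460/530 nm) after 2 h at RT. HEK293T UAS-bla cells, 2500/well, were stimulated with 9-cis-RA at 500 or 100 nM final alongside test compound for 18 h at 37 C.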

[6] = target: Retinoic acid receptor RXR-alpha (Homo sapiens) (UniProt P19793); assay: as above; conditions: HEK293T RXRa-UAS-bla, beta-lactamase ratio, antagonist mode
In short: as §1

[7] = target: Thyroid hormone receptor beta (Homo sapiens) (UniProt P10828); assay: qHTS assay for small molecule antagonists of thyroid hormone receptor beta signaling (AID 588547; active means well fitted inhibition curve with a large enough effect in the signal ratio, with a control signal flat, not every such curve was filed as active; the % refers to the signal ratio;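 further: cells stimulated with 0.4 nM T3 agonist during compound exposure; series mostly up to about 77 µM; on the % scale 0 is the no-effect control and ±100 the full control effect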); conditions: TR-UAS-bla HEK293, beta-lactamase ratio, antagonist mode, 18 h
In short: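 TR-UAS-bla GripTite HEK293 cells in 2% charcoal/dextran FBS medium were preincubated 4 h at 37 C, given compound (0.59 nM to 92 uM) plus 0.4 nM T3 (final) for 18 h, then CCF4 for 2 h at RT; Hill fit gave IC50.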

[8] = target: Voltage-gated inwardly rectifying potassium channel KCNH2 (Homo sapiens) (UniProt Q12809); assay: qHTS Assay for Small Molecule Inhibitors of the Human hERG Channel Activity (AID 588834);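 further: top concentration of the series differs between compounds; on the % scale 0 is the no-effect control and ±100 the full control effect; lower thallium flux fluorescence means stronger hERG block; nearly all actives have a fitted effect of over 50% in size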
Chain of Voltage-gated inwardly rectifying potassium channel KCNH2 (Homo sapiens) (Q12809 whole entry, looked up): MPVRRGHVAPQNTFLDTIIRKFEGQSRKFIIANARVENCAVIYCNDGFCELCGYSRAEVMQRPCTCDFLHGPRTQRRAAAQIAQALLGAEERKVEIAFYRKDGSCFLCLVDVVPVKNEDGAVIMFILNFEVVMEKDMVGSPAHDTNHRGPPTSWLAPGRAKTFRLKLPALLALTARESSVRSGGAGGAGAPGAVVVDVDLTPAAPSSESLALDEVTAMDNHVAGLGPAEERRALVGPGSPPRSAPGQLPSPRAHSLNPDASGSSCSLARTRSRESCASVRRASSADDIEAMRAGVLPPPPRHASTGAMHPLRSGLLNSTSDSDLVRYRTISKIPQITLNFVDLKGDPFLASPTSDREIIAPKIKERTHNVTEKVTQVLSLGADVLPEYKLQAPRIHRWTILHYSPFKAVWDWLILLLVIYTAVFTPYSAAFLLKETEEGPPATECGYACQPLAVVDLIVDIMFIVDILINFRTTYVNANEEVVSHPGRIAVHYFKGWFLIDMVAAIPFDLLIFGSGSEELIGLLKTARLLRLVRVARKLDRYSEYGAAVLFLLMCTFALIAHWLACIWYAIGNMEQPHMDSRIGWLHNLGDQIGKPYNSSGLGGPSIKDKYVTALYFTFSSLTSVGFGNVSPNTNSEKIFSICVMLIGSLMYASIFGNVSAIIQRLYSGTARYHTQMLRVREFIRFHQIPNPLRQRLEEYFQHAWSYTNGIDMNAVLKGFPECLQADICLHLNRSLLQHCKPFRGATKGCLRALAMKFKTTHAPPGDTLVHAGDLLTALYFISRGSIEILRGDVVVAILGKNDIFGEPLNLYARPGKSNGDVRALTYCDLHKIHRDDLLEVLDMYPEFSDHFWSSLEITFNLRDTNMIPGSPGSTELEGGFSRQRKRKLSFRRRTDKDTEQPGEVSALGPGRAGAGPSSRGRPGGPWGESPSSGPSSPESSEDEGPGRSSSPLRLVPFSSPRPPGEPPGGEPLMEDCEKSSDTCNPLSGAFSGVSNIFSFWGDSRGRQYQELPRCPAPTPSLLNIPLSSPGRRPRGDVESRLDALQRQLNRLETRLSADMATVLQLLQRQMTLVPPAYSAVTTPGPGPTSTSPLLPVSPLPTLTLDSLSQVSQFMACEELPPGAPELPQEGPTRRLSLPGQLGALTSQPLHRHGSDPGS
In short: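 Blockade is seen as reduced FluxOR thallium-flux fluorescence in U2OS cells expressing hERG from a BacMam construct, in Opti-MEM with 2% FCS. Concentration-response data fitted to the Hill equation for AC50.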

[9] = qHTS assay for small molecule activators of the p53 signaling pathway (AID 651743; active means well fitted activation curve with a large enough effect in the signal ratio, not every such curve was filed as active; the % refers to the signal ratio; further: series mostly up to about 92 µM; % of control where 0% means no effect); conditions: HCT-116 p53RE-bla, beta-lactamase FRET ratio, 16 h; activation: stronger effect = higher value
In short: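 Cell-based beta-lactamase reporter (p53 response elements, HCT-116 background). After a 5-hour preincubation, cells received compound for 16 hours at 37 C; substrate development ran 2 hours at room temperature.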

[10] = qHTS assay for small molecule disruptors of the mitochondrial membrane potential - 1 hr assay (AID 651754; calls by dose curve; further: on the % scale 0 is the no-effect control and ±100 the full control effect; nearly all actives have a fitted effect of over 35% in size)
In short: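 HepG2 cells, attached overnight, were exposed to compound for 1 hr at 37C, then stained 30 min with a potentiometric dye. Ratio of red aggregate (590nm) to green monomer (535nm) fluorescence reports membrane potential; collapse shifts signal toward green.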

[11] = qHTS assay for small molecule disruptors of the mitochondrial membrane potential - 5 hr assay (AID 651755; calls by dose curve; further: on the % scale 0 is the no-effect control and ±100 the full control effect; nearly all actives have a fitted effect of over 40% in size)
In short: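 HepG2 cells, attached overnight at 37C, were exposed to compound or DMSO for 5 hr at 37C, 5% CO2. Mito-MPS dye was then added for 30 min, and fluorescence read at 490/535 nm (monomers) and 540/590 nm (aggregates).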

[12] = target: Tumor necrosis factor (Homo sapiens) (UniProt P01375); assay: qHTS assay to identify small molecules that stimulate Tumor Necrosis Factor-alpha (TNF-alpha) secretion (AID 651757; active means well fitted curve in the direction sought with a large enough effect in the signal ratio; the % refers to the signal ratio; further: 0% is about no effect)
Chain of Tumor necrosis factor (Homo sapiens) (P01375 whole entry, looked up): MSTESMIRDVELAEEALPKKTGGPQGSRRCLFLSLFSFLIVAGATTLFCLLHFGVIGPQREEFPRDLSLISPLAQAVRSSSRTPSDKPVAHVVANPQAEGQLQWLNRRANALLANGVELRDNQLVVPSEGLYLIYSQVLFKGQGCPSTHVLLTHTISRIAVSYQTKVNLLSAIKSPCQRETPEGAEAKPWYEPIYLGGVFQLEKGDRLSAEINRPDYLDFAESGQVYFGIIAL
In short: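 THP-1 cells (3000/well) exposed to compounds 17 hrs at 37 C. Secreted TNF-alpha detected by HTRF with cryptate- and XL665-labeled anti-TNF-alpha antibodies after 3 hr at room temperature.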

[13] = qHTS assay for environmental chemicals that activate the Aryl hydrocarbon Receptor (AhR) signaling pathway (AID 651777); conditions: 1A2-DRE human hepatoma cells, luciferase, 24 h; activation: stronger effect = higher value; further: % of control where 0% means no effect; nearly all actives have a fitted effect of over 15% in size
In short: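 Measured luciferase activity, read 30 min after One-Glo addition at room temperature, from human hepatoma cells bearing a dioxin response element–CYP1A2 promoter reporter and exposed to compound for 24 hr at 37 C.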

[14] = target: Peroxisome proliferator-activated receptor alpha (Homo sapiens) (UniProt Q07869); assay: qHTS assay for small molecule agonists of the peroxisome proliferator-activated receptor alpha (PPARalpha) signaling pathway (AID 651778); conditions: PathHunter PPARalpha complementation, chemiluminescence, 6 h; max response: stronger effect = higher value; further: % of control where 0% means no effect
Chain of Peroxisome proliferator-activated receptor alpha (Homo sapiens) (Q07869 whole entry, looked up): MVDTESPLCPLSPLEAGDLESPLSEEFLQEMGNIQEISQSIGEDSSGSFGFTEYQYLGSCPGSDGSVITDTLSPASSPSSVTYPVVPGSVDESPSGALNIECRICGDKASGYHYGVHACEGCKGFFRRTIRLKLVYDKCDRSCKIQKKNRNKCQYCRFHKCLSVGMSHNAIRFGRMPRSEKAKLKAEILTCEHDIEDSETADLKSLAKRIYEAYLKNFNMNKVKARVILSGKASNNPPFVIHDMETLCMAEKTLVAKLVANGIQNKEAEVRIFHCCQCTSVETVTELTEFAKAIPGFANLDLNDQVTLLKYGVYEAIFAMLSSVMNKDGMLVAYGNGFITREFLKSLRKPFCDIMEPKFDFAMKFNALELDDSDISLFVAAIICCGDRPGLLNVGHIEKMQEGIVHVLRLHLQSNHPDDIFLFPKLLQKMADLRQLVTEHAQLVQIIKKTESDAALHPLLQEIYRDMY
In short: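 Cells plated at 2,000/well and held overnight at 37 C, 5% CO2, then compound added by pin tool for 6 hr; after PathHunter detection reagent and 60 min at room temperature, chemiluminescence from enzyme complementation was read.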

[15] = qHTS assay for small molecule agonists of the antioxidant response element (ARE) signaling pathway measured by Nrf2-dependant transcriptional activity (AID 720636; active means well fitted curve in the direction sought with a large enough effect in the repeat runs; an effect the other way counts as inactive or inconclusive;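 further: HepG2 cells with an ARE-driven luciferase reporter; % of control where 0% means no effect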)
In short: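 In HepG2 cells engineered with an Nrf2-responsive luciferase gene, ARE induction was quantified as luminescence after 16 hr compound treatment at 37 C.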

[16] = qHTS assay for small molecule antagonists of the retinoid-related orphan receptor gamma (ROR-gamma) signaling pathway - cell viability counter screen (AID 720652; active means well fitted curve in the direction sought with a large enough effect in the repeat runs; an effect the other way counts as inactive or inconclusive;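 further: CHO reporter cells with doxycycline-induced ROR-gamma expression; series mostly up to about 92 µM; compound exposure lasted 16 hr before ATP read; on the % scale 0 is the no-effect control and ±100 the full control effect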)
In short: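 CHO cells carrying TET-inducible ROR and RORE-luciferase reporter, plated 5 hr, then dosed with compound plus doxycycline. After 16 hr at 37 C, viability read as intracellular ATP by CellTiter-Glo luminescence.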

[17] = qHTS assay for small molecule agonists of the antioxidant response element (ARE) signaling pathway measured by Nrf2-dependant transcriptional activity - cell viability counter screen (AID 720653; active means well fitted curve in the direction sought with a large enough effect in the repeat runs; an effect the other way counts as inactive or inconclusive; further: on the % scale 0 is the no-effect control and ±100 the full control effect); conditions: ARE-bla HepG2 viability, CellTiter-Glo ATP luminescence, 16 h; max response: stronger effect = lower value
In short: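 ARE-bla HepG2 cells (2,000/well) rested 5 hrs at 37C/5% CO2, then exposed to compounds in DMSO for 16 hrs. Viability was read in the same wells as intracellular ATP by luminescence, 30 min at room temperature after reagent addition.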

[18] = qHTS assay for cell viability of the p53RE-bla HCT-116 cell line (AID 743292); further: on the % scale 0 is the no-effect control and ±100 the full control effect; nearly all actives have a fitted effect of over 55% in size
In short: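 Intracellular ATP of p53RE-bla HCT-116 cells measured by luciferase luminescence following 16 h compound incubation at 37 C; DMSO-only wells served as vehicle controls.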

[19] = target: Glutathione peroxidase 1 (Homo sapiens) (UniProt P07203); assay: Primary qHTS Assay for Inhibitors of Recombinant Selenoprotein Glutathione Peroxidase 1 (GPX1) (AID 1845191); further: nearly all actives have a fitted effect of over 65% in size
Chain of Glutathione peroxidase 1 (Homo sapiens) (P07203 whole entry, looked up): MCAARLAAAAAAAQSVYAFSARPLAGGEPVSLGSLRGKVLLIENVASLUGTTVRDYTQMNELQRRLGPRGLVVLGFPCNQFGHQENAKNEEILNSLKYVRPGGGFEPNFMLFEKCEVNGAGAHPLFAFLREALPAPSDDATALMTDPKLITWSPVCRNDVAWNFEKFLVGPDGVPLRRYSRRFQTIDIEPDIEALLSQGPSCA
In short: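 Recombinant GPX1 (10 nM final) was preincubated with compound for 30 min at room temperature, then reacted with 1 mM GSH, 0.5 mM CHP, 0.5 mM NADPH and 100 nM glutathione reductase; NADPH fluorescence (340/450 nm) was read at 0 and 15 min.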

[20] = target: Nuclear receptor subfamily 1 group I member 2 (Rattus norvegicus) (UniProt Q9R1A7); assay: qHTS assay for small molecule activators of the rat pregnane X receptor (rPXR) signaling pathway (AID 651751; call rule not given here; further: 0% is about no effect); conditions: rPXR reporter cells, luciferase (One-Glo), 24 h
Chain of Nuclear receptor subfamily 1 group I member 2 (Rattus norvegicus) (Q9R1A7 whole entry, looked up): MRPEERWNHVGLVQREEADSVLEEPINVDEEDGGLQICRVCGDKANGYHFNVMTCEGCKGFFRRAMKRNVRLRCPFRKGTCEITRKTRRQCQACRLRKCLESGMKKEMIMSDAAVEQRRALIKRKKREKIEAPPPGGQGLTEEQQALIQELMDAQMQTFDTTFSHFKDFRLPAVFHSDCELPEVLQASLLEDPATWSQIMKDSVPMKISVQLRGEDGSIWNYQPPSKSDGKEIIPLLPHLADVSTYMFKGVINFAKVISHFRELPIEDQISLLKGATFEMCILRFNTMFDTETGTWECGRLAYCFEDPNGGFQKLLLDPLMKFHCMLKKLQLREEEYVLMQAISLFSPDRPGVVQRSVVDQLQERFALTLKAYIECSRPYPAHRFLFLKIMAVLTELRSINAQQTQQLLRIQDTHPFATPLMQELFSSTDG

[21] = qHTS assay for small molecule activators of the human pregnane X receptor (PXR) signaling pathway (AID 720659; call rule not given here; further: 0% is about no effect)

O=C1CCc2ccccc2O1
-3.26%: max response [2]
-3.35%: max response [5]
inactive: outcome [1] | outcome [3] | outcome [4] | max response [6] 0.0036% | activity change % (negative = inhibition) [7] -1.36% | Potency [8] | activation [9] -0.942% | Potency [10] | Potency [11] | outcome [12] | activation [13] 0.95% | max response [14] 0.979% | Potency [15] | Potency [16] | max response [17] 2.06% | Potency [18] | Potency [19] | max response [20] 3.11% | outcome [21]
